CSC inhib – blocks cancer stem cells; 300,000 tested, 1.1% active; cancer stem cell-like cells viability, luminescence; AID 2717; inhibition, % at 7.5 µM; in the data active = inhibition above about 75%; tested in HMLE shEcad cells
Gli-Sufu block – antagonists of Gli-Sufu signaling; Sufu-KO-LIGHT fibroblasts, Gli luciferase reporter luminescence; inhibition, % at 5 µM; 340,000 tested, 0.74% active;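 active = inhibition above about 55%, limit read from the data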
GRIN3A LBD mod – NR3A (human) ligand-binding domain modulation | NR3A LBD differential scanning fluorimetry, Tm shift; 0% = protein alone, 100% = glycine-bound protein | Tm shift relative to glycine control, % at 25 µM | 340,000 tested, 2.5% active | AID 1259313;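 active = melting temperature shift of at least 10% of the positive control shift, at one fixed dose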
Beta cell apopt – blocks beta cell apoptosis. INS-1E cytokine-induced death, ATP luminescence, 48 h; percent of positive-control rescue, neutral wells zero. protection from apoptosis, % (no concentration beside the values). 300,000 tested, 0.8% active. AID 435005;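 active = Every replicate reaches about 75%, or at least half do and their mean reaches it too, limit read from the data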;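 also: higher means more ATP so stronger rescue from cytokine killing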
Mdm2-MdmX inh – disrupts the human Mdm2-MdmX interaction | inhibition, % at 8 µM | SaOS-2 split-luciferase Mdm2/MdmX complementation, luminescence | AID 485346 | O15151+Q00987 | 330,000 tested, 3% active;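 active = inhibition of at least 50% at 8 µM in the primary screen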
Target sequence (O15151 whole entry, looked up): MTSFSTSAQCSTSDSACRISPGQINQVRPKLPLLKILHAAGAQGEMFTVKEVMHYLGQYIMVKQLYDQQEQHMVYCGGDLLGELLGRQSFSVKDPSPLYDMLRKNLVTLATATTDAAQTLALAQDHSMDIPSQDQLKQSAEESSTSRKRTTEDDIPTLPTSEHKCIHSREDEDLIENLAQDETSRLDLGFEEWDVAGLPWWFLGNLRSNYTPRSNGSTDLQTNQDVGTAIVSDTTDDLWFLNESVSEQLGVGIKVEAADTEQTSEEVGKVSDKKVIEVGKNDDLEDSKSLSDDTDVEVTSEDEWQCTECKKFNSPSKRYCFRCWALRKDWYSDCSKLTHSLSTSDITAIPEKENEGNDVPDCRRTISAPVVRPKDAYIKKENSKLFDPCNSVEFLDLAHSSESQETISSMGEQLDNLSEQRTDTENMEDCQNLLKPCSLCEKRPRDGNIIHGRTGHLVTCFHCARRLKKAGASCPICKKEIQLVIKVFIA
Target sequence (Q00987 whole entry, looked up): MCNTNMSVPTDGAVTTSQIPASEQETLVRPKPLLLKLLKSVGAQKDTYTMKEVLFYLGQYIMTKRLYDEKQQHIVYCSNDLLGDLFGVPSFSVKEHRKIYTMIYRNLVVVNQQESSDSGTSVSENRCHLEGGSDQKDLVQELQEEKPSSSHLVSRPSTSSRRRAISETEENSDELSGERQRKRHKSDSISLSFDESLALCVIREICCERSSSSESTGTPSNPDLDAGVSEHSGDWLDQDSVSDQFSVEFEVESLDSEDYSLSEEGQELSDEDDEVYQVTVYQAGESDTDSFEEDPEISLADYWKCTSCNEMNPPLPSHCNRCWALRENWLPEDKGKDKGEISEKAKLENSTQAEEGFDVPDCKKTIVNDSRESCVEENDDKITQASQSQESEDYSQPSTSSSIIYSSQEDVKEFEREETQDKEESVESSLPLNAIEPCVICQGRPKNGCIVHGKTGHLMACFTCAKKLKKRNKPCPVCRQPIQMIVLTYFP
MPTP block – inhibitors of mitochondrial permeability transition pore | isolated mouse mitochondria, Ca2+ swelling absorbance, 30 min | inhibition, % at 10 µM | 360,000 tested, 1.4% active | AID 602449;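 active = inhibition of 50% or more, scaled per plate between neutral and stimulator controls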
Mdm2 MdmX conf – confirmation of human Mdm2/MdmX interaction inhibitors. AID 489028. shares compounds with Mdm2-MdmX inh. 10,000 tested, 55% active. Mdm2-MdmX binding, luminescent assay. inhibition, % at 8 µM; in the data active = inhibition above about 40%
FLuc counter – inhibits full-length luciferase, flagging false Mdm2/MdmX hits; shares compounds with Mdm2-MdmX inh; SaOS-2 full-length luciferase counterscreen, luminescence; inhibition, % at 8 µM; 6,200 tested, 77% active; AID 504607;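 active = mean inhibition at 8 µM reaching about 37%, which flags the compound as non-specific, limit read from the data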;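 also: p53-null SaOS-2 cells with luciferase driven by a doxycycline-inducible promoter; compound on cells about two nights before reading with doxycycline added after day one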
Gli antag conf – confirmation of Gli-SUFU pathway antagonists; shares compounds with Gli-Sufu block; inhibition, % at 5 µM; Sufu-KO-LIGHT cells, Gli luciferase reporter, luminescence; 2,500 tested, 40% active;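 active = mean inhibition at 5 µM reaching about 45%, limit read from the data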
SufuKO cytotox – counter-screen for Gli-SUFU antagonists: cytotoxicity | 2,500 tested, 32% active | cytotoxicity, % at 5 µM | shares compounds with Gli-Sufu block | Sufu-KO-LIGHT cells cytotoxicity, ATP luminescence;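 active = mean cytotoxicity at 5 µM above about 25%, limit read from the data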;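 also: cells exposed to compound overnight for roughly 16 to 18 hours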
Wnt3a cs – inhibits Wnt3a reporter, counter-screen for Gli-SUFU antagonists. shares compounds with Gli-Sufu block. Wnt-LIGHT cells, Wnt3a-driven luciferase reporter, luminescence. inhibition, % at 6.25 µM. 2,500 tested, 20% active;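 active = mean inhibition above about 25%, limit read from the data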
MPTP counter – Rhodamine 123 counter-screen of mitochondrial pore hits; inhibition, % at 10 µM; isolated mitochondria, membrane potential, Rhodamine 123 fluorescence; shares compounds with MPTP block; AID 624504; 5,000 tested, 78% active; in the data active = inhibition above about 22%
Of the large screens only hits and unclear results are named; the others gave an inactive call (follow-up assays come after a bar, where shown). Sampled rows, rich in hits. Any-hit rate of the full collection: about 6.6%.

COc1ccc(S(=O)(=O)NCc2csc(C)n2)cc1OC	none
Cc1ccc(NC(=O)CN(C)C(=O)c2cccc(S(=O)(=O)NCc3ccccc3)c2)cc1	none
O=C(N/N=C/c1cccc2ccccc12)c1ccncc1	none (no result: Beta cell apopt)
CC(C)C1Cc2c(sc3[nH]c(=S)n(Cc4ccccc4)c(=O)c23)CO1 (centres undefined)	CSC inhib 138.8, Mdm2-MdmX inh 52.8, MPTP block 81.2 | Mdm2 MdmX conf inactive | MPTP counter 26.2
CC(C)Cc1ccc(C(C)C(=O)Nc2cccnc2)cc1 (centres undefined)	Gli-Sufu block 66, MPTP block 85 | Gli antag conf inactive | SufuKO cytotox inactive | Wnt3a cs inactive | MPTP counter 79
CCC(NC(=S)NCc1ccc(F)cc1)c1ccc(C(C)C)cc1 (centres undefined)	Mdm2-MdmX inh 76, MPTP block 79 | Mdm2 MdmX conf inactive | MPTP counter 91
Cc1ccc(CN2CCC(CNC(=O)Nc3ccccc3F)CC2)cc1	none | Gli antag conf inactive | SufuKO cytotox inactive | Wnt3a cs inactive
CCNC(=O)C1(C)CCCN(Cc2csc3ccccc23)C1 (centres undefined)	none (no result: CSC inhib, Gli-Sufu block, GRIN3A LBD mod, Beta cell apopt, Mdm2-MdmX inh)
CS(=O)(=O)c1ccc2nc(NC(=O)Nc3ccc(Cl)c(Cl)c3)sc2c1	GRIN3A LBD mod 31.4, Mdm2-MdmX inh 54.4, MPTP block 95.4 | Mdm2 MdmX conf inactive | MPTP counter 70.8
CCCCCCCCCCn1c2c(c(=N)c3c1CCC3)CCC2	CSC inhib 91.4, Gli-Sufu block 92.2, Beta cell apopt 118.1, Mdm2-MdmX inh 98.0, MPTP block 84.7 | Mdm2 MdmX conf 94.9 | FLuc counter inactive | MPTP counter 99.4
CN(C(=O)c1ccc(NC(=O)Cc2cccc(NC(=O)C3CCCN(C(=O)C4CCCCC4)C3)c2)cc1)C1CCCC1 (centres undefined)	none
Cc1cccc(C)c1NC(=O)COC(=O)c1cc(S(=O)(=O)Nc2ccc(Cl)cc2)ccc1O	none (no result: CSC inhib, Beta cell apopt)
O=C(NCCNc1ccnc2cc(Cl)ccc12)c1ccccc1F	Gli-Sufu block 67, MPTP block 75 | Gli antag conf 50 | SufuKO cytotox inactive | Wnt3a cs inactive | MPTP counter 57
CC(C)NCC(O)Cn1c2c(c3ccccc31)CCc1c-2cnn1-c1ccccc1 (centres undefined)	Beta cell apopt 113.4, Mdm2-MdmX inh 98.1, MPTP block 86.6 | Mdm2 MdmX conf 73.7 | FLuc counter inactive | MPTP counter inactive
COc1ccccc1-c1csc2ncnc(Sc3nnnn3C)c12	none
CCc1ccc(NC(=O)c2ccc(F)c(S(=O)(=O)NCC3COc4ccccc4O3)c2)cc1 (centres undefined)	GRIN3A LBD mod 15.8, Mdm2-MdmX inh 55.6, MPTP block 84.1 | Mdm2 MdmX conf 40.0 | FLuc counter 55.1 | MPTP counter 77.6
CCCNC(=O)N1C2=NC(C(=O)OC)=C(C(=O)OC)[C@@H]3N(Cc4ccccc4)c4ccccc4[C@]23C[C@H]1CO	none
COC(=O)NCC(c1ccco1)N1CCN(c2ccc(F)cc2)CC1 (centres undefined)	none | Gli antag conf inactive | SufuKO cytotox inactive | Wnt3a cs inactive
CCCCCCc1cc2cc(C(=O)OCC)c(=O)oc2cc1O	Mdm2-MdmX inh 64, MPTP block 93 | Mdm2 MdmX conf inactive | MPTP counter 87
CC(C)(C)S(=O)N1Cc2cc(=O)n(Cc3ccccc3)c(CCO)c2[C@@H]1CCO (some centres undefined)	none (no result: CSC inhib, Beta cell apopt, Mdm2-MdmX inh)
O=C(Nc1ccc([N+](=O)[O-])cc1)Nc1ccc(Cl)cc1F	GRIN3A LBD mod 22, Beta cell apopt 108, Mdm2-MdmX inh 87, MPTP block 100 | Mdm2 MdmX conf 91 | FLuc counter 73 | MPTP counter 101
COc1ccc2[nH]c3c(N4CCc5ccccc5C4)ncnc3c2c1	Mdm2-MdmX inh 75.9, MPTP block 81.1 | Mdm2 MdmX conf 50.0 | FLuc counter 62.9 | MPTP counter 69.6
Cc1ccc(S(=O)(=O)n2ccc3c(OCCOCCNCc4ccc(F)cc4)cccc32)cc1	Mdm2-MdmX inh 54, MPTP block 68 | Mdm2 MdmX conf inactive | MPTP counter 86
Cc1ccc(-n2cc(-c3ccccc3)c3c(N4CCOCC4)ncnc32)cc1	none (no result: CSC inhib, Beta cell apopt, Mdm2-MdmX inh)
Cc1ccc(N2CCN(S(=O)(=O)c3ccc4oc(=O)ccc4c3)CC2)c(C)c1	none (no result: CSC inhib)
COc1ccccc1NC(=S)NCCc1ccc(Cl)cc1	none (no result: Beta cell apopt)
O=C(Nc1ccc(CN2CCOCC2)cc1)c1ccc(-c2cccc(Cl)c2)o1	none
COCCN(C(=O)COC(=O)C12CC3CC(CC(O)(C3)C1)C2)c1c(N)n(Cc2ccccc2)c(=O)[nH]c1=O	none (no result: CSC inhib, Gli-Sufu block, GRIN3A LBD mod, Beta cell apopt, Mdm2-MdmX inh)
Cc1ccccc1CS(=O)(=O)c1nnc([C@H](CC(C)C)NC(=O)OC(C)(C)C)o1	Mdm2-MdmX inh 74.5, MPTP block 75.0 (no result: CSC inhib) | Mdm2 MdmX conf 78.7 | FLuc counter inactive | MPTP counter inactive
Cc1cn([C@@H](CCCCNC(=O)OC(C)(C)C)C(=O)NCCCCCCCCCCC(=O)N2CCN(C(=O)OC(C)(C)C)CC2)nn1	Gli-Sufu block 60 | Gli antag conf 59 | SufuKO cytotox 36 | Wnt3a cs inactive
Cc1ccc(C)c(NC(=O)c2ccccc2NS(=O)(=O)c2cc([N+](=O)[O-])ccc2C)c1	CSC inhib 97.4, GRIN3A LBD mod 17.2, Beta cell apopt 111.6, Mdm2-MdmX inh 89.5, MPTP block 92.0 | Mdm2 MdmX conf 93.5 | FLuc counter 40.2 | MPTP counter 58.2
COc1ccc([N+](=O)[O-])cc1Nc1ncnc2ccccc12	none
O=C(NCCCN1CCOCC1)c1ccc2c(=O)n(Cc3ccc(Cl)cc3)c(=S)[nH]c2c1	none (no result: Beta cell apopt) | Gli antag conf inactive | SufuKO cytotox 25 | Wnt3a cs inactive

Source: PubChem
